Experiment [1] is described as follows: compounds binding Alexa647 anti-His antibody – biochemical, small-molecule microarray, 635 nm fluorescence, artefact control for SMM control protein annotation, primary screen (AID 1128).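 Note: score merges feature fluorescence with signal-to-noise for each printed compound spot.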 The conditions noted are these: higher = more signal.
In experiment [2] the test system is Human papillomavirus type 1a E7 protein (residues 1-88). Put plainly: HPV1a E7 small-molecule binders, primary screen, biochemical, small-molecule microarray, residues 1-88, 635 nm (AID 1129). The conditions noted are these: small-molecule microarray binding, fluorescence 635 nm; higher = more signal.
Experiment [3] addresses Focal adhesion kinase 1 (Homo sapiens) (UniProt Q05397). Put plainly: PTK2 protein binding on printed compound slides – biochemical, small-molecule microarray, 635/667 nm fluorescence, BSA, DTT, primary screen (AID 1130).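 Note: composite of spot emission at 667 nm and signal to noise over triplicate slides.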 The conditions noted are these: 635 nm fluorescence, higher = more signal.
Experiment [4] has as its system Fibrinogen (Alexa647-labelled). Put plainly: Alexa647-fibrinogen binding to printed small molecules – biochemical, small-molecule microarray, 635/667 nm fluorescence, artefact control for SMM control-protein annotation, profiling panel (AID 1131).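 Note: z-score merges 667 nm fluorescence with per-spot signal-to-noise over triplicate slides.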 As to conditions: fibrinogen-A647 binding fluorescence, higher = more signal.
Experiment [5] deals with Follistatin (Homo sapiens) (UniProt P19883). Put plainly: FST protein binding to printed compounds – biochemical, small-molecule microarray, 635/667 nm fluorescence, primary screen (AID 1132). The conditions noted are these: 635 nm fluorescence, higher = more signal.
Experiment [6] deals with Fibroblast growth factor 2 (Homo sapiens) (UniProt P09038). Put plainly: basic fibroblast growth factor binding to printed compounds – biochemical, small-molecule microarray, 635/667 nm fluorescence, primary screen (AID 1133). As to conditions: FGF2, fluorescence 635/667, higher = more signal.
Experiment [7] in a line: JC-1 mitochondrial potential readout, lung cancer cells – cell-based, A549, JC-1 fluorescence, basal, 24 h, 100 nL, profiling panel (AID 1138).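 Note: A549 lung adenocarcinoma cells under basal conditions with no added stimulus; test concentration not given here.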 As to conditions: higher = more signal.
Experiment [8] concerns Lefty1. Put plainly: Lefty1 protein binding to printed compounds – biochemical, small-molecule microarray, 635/667 nm fluorescence, primary screen (AID 1139). The conditions noted are these: fluorescence 635/667, higher = more signal.
The subject of experiment [9] is wheat germ agglutinin (Triticum aestivum), Alexa647-labelled. Put plainly: Alexa647-WGA lectin binding to printed small molecules – biochemical, small-molecule microarray, 635/667 nm fluorescence, artefact control for SMM control-protein annotation, profiling panel (AID 1140).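 Note: score merges 667 nm feature emission with signal to noise over triplicate slides.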 The conditions noted are these: WGA-A647 binding, 635 nm fluorescence, higher = more signal.

Experiment [10] addresses Luciferin 4-monooxygenase (Photinus pyralis) (UniProt P08659). Put plainly: inhibition of purified Photinus pyralis luciferase – biochemical, luminescence, purified enzyme, 2006 set, primary screen (AID 1141).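 Note: cell-free assay with purified firefly luciferase at 100 ng per well in PBS; test concentration not given here.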 The conditions noted are these: purified firefly luciferase, SteadyGlo luminescence, 30 min; higher = more signal, called active from +8 up or from −8 down.
The test system of experiment [11] is Wnt5a (protein binding on small-molecule microarray). Put plainly: small molecules binding Wnt5a protein – biophysical, small-molecule microarray, 635/667 nm fluorescence, primary screen (AID 1142).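 Note: fluorescence read at 667 nm with signal to noise per printed feature.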 The conditions noted are these: 635 nm fluorescence, higher = more signal.
Experiment [12] is described as follows: ATP-based viability of Huh7 replicon cells – cell-based, CellTiter-Glo luminescence, basal, 48 h, cytotoxicity control for HCV replication inhibitor project, primary screen (AID 1143).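 Note: Huh7 hepatoma cells carrying a hepatitis C replication reporter with no stimulus; test concentration not given here.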 The conditions noted are these: higher = more signal, called active from +8 up or from −8 down. On the technique in general: A replicon is a self-replicating genome or part of one, used to study replication in cells.

Experiment [13] can be described thus: Pseudomonas biofilm growth suppression – PAO1 strain, BacTiter-Glo luminescence, LB-PBS, primary screen (AID 1144). As to conditions: P. aeruginosa PAO1 biofilm, 12 h, higher = more signal.
A short description of experiment [14]: basal CRE-LacZ reporter activity in PC12 – cell-based, unstimulated, primary screen (AID 1145). The conditions noted are these: no forskolin, luminescence, 4.5 h, higher = more signal, called active from +8 up or from −8 down.
Experiment [15] is described as follows: forskolin-driven CRE-LacZ activity in PC12 – cell-based, CRE-LacZ reporter, forskolin-stimulated, primary screen (AID 1146).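 Note: PC12 cells with 6xCRE LacZ reporter stimulated by forskolin 10 µM; beta-galactosidase reporter signal reflecting CREB driven transcription.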 The conditions noted are these: luminescence, 4.5 h, higher = more signal, called active from +8 up or from −8 down.
The target in experiment [16] is Streptavidin (Streptomyces avidinii) (UniProt P22629). Put plainly: compounds binding control protein streptavidin – biophysical, small-molecule microarray, 635/667 nm fluorescence, artefact control for SMM compound annotation, primary screen (AID 1147).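 Note: signal reflects streptavidin binding to arrayed compounds as a control protein.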 The conditions noted are these: higher = more signal.
Experiment [17] is described as follows: probe aInhba binding on compound microarray – biochemical, small-molecule microarray, 635/667 nm fluorescence, primary screen (AID 1148).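 Note: score merges 667nm spot fluorescence with signal-to-noise for antibody binding to printed compounds.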 The conditions noted are these: higher = more signal.
Experiment [18] has as its target Torsin-1A (Homo sapiens) (UniProt O14656). Put plainly: TOR1A wild-type binding on microarray – cell lysate, small-molecule microarray, lysate, 635/667 nm, primary screen (AID 1149). As to conditions: COS7 hTOR1A-WT lysate, 635 nm fluorescence, higher = more signal.
Experiment [19] has the same target. Put plainly: torsin A mutant lysate binding on microarrays – cell lysate, small-molecule microarray, COS7 lysate, 635/667 nm fluorescence, primary screen (AID 1150).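 Note: score pools 667 nm emission and signal to noise measuring lysate protein binding.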 As to conditions: COS7 hTOR1A mutant lysate, 635 nm fluorescence, higher = more signal.
Experiment [20] has as its system Sonic hedgehog protein (Shh). Put plainly: Sonic hedgehog microarray binding compounds – biochemical, small-molecule microarray, 635/667 nm fluorescence, primary screen (AID 1151).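 Note: Shh protein binding to compounds spotted on small-molecule microarray slides; score combines spot fluorescence intensity with signal-to-noise across triplicate slides.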 The conditions noted are these: 635 nm fluorescence, higher = more signal.

The structures appear in SMILES notation. The source made the active and inactive calls. Unless noted, the rule behind the calls is not given here.

Results on 5 compounds are retold here after PubChem BioAssay.

Chain of Follistatin (Homo sapiens) (P19883 whole entry, looked up): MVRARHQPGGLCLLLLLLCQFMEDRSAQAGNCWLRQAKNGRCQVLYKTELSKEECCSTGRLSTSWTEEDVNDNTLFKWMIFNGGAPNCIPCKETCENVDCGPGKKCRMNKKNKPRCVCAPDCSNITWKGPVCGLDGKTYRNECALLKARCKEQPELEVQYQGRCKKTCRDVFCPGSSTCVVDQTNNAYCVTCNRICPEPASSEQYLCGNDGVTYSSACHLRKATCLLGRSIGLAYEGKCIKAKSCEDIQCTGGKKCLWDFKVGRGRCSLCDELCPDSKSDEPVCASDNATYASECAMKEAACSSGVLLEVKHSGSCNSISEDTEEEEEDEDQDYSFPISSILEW
Chain of Fibroblast growth factor 2 (Homo sapiens) (P09038 whole entry, looked up): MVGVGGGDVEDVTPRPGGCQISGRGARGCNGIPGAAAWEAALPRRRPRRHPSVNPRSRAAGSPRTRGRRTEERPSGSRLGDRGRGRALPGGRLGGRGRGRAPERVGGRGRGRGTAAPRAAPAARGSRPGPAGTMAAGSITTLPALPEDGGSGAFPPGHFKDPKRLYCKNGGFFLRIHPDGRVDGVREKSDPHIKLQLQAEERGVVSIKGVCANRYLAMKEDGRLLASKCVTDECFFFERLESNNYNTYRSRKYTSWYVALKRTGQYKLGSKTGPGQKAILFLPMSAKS
Chain of Luciferin 4-monooxygenase (Photinus pyralis) (P08659 whole entry, looked up): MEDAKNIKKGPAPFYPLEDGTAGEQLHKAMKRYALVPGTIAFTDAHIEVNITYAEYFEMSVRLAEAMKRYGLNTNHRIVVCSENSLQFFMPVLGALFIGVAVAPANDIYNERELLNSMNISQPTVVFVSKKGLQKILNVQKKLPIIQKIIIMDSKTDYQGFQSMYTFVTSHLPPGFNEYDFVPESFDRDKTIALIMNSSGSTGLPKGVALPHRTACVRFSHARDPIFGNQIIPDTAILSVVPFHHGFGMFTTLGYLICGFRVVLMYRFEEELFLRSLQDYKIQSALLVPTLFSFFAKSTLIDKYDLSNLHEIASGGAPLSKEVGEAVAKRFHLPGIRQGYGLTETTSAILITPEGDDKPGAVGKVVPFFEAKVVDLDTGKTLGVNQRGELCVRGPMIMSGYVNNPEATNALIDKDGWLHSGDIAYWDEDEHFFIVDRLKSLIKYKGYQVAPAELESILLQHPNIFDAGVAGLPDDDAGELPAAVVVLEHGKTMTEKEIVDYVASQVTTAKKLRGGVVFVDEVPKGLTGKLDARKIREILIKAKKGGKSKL
Chain of Streptavidin (Streptomyces avidinii) (P22629 whole entry, looked up): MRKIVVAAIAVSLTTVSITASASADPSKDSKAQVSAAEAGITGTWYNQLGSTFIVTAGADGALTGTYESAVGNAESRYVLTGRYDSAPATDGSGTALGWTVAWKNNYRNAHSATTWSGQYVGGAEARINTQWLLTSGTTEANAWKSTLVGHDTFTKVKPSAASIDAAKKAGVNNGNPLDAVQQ
Chain of Torsin-1A (Homo sapiens) (O14656 whole entry, looked up): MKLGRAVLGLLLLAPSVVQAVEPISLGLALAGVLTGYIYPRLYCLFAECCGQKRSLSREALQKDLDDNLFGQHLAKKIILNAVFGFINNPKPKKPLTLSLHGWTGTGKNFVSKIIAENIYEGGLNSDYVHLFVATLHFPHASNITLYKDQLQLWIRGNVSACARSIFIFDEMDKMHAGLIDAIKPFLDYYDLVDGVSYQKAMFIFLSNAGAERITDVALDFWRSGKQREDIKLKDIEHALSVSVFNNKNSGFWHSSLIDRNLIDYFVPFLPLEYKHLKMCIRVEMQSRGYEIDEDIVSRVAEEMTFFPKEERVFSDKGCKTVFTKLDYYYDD
Chain of Focal adhesion kinase 1 (Homo sapiens) (Q05397 whole entry, looked up): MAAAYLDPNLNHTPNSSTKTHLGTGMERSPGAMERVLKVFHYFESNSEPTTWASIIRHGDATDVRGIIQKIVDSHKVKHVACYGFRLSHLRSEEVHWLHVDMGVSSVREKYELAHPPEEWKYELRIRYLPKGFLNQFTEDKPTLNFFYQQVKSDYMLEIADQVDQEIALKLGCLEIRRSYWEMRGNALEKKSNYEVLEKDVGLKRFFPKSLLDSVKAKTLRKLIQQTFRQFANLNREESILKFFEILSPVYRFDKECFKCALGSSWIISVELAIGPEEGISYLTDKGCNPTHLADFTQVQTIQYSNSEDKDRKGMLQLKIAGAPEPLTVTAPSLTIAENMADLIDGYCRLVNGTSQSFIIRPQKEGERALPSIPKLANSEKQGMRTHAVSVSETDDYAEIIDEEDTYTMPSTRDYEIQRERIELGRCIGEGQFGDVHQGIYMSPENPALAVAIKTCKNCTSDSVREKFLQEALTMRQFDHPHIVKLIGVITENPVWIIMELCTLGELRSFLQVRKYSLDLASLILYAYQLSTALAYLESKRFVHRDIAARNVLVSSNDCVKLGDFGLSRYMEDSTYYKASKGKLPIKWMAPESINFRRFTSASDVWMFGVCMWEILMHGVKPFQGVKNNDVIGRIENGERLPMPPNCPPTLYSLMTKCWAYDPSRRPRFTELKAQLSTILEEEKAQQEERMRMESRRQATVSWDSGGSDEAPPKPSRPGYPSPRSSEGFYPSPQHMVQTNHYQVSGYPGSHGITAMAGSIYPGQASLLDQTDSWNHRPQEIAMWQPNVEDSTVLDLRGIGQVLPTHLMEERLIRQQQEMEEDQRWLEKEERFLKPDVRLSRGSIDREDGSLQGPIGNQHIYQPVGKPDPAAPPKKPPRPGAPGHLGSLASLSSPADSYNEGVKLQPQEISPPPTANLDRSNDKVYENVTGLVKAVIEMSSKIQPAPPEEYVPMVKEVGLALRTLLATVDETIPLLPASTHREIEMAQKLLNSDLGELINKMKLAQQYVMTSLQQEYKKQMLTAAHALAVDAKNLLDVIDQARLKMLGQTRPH

`C=CC1c2cc(O)c(OC)cc2CCN1Cc1sc2ccccc2c1Cl` (stereo not given): the composite z-score in [1] is 0.13; in [2], 0.696; in experiment [3], -0.025; in experiment [4], 0.863; in experiment [5], 1.28; in [6], -0.416. The composite z-score in [8] is 0.188; in experiment [9], 0.983; in [11], 0.252; in experiment [16], 1.57; in experiment [17] it was -0.295; in [18], -0.425. The composite z-score is 0.257 in experiment [19] and -0.0808 in experiment [20]. The z-score was -0.68 in experiment [7]; -0.707 (inactive) in experiment [10]; -3.81 (inactive) in [12]; 1.39 (inactive) in experiment [13]; -0.114 (inactive) in experiment [14]; 1.7 (inactive) in [15].

`CC(=O)n1cc(C(O)C2C=CC3C(=O)N(c4ccccc4)C(=O)C3N2Nc2ccccc2)c2ccccc21` (stereo not given): the composite z-score in [1] was 0.917; in [2] it was 0.663; in [3] it was 0.0901; in [4], 0.735; in experiment [5], 1.36; in [6], -0.379. In addition, the composite z-score was -0.137 in [8]; 1.27 in experiment [9]; 0.689 in experiment [11]; 0.862 in experiment [16]; 0.426 in [17]; 0.14 in experiment [18]. Further, the composite z-score was 1.08 in [19] and 0.497 in experiment [20]. In addition, the z-score is -0.282 in experiment [7]; 0.252 (inactive) in experiment [10]; -3.34 (inactive) in experiment [12]; -0.504 (inactive) in experiment [13]; 0.436 (inactive) in experiment [14]; -0.507 (inactive) in experiment [15].

`COc1ccc(C(O)C2C=CC3C(=O)N(c4ccccc4)C(=O)C3N2Nc2ccccc2)cc1OCc1ccccc1` (stereo not given): the composite z-score in experiment [1] was 0.621; in experiment [2] it was 1.24; in [3], 0.315; in experiment [4] it was 0.942; in experiment [5], 1.22; in experiment [6] it was -0.132. Also, the composite z-score amounted to 0.788 in experiment [8]; 1.22 in [9]; 0.302 in experiment [11]; 0.887 in experiment [16]; 0.185 in [17]; 0.867 in experiment [18]. Further, the composite z-score in experiment [19] turned out to be 0.887; in [20], 0.81. Further, the z-score in experiment [7] was -0.0208; in experiment [10] it was -0.414 (inactive); in [12] it was 0.197 (inactive); in [13] it was -1.12 (inactive); in experiment [14], 0.0535 (inactive); in [15], 0.414 (inactive).

Take `C=CCOC(=O)[C@@H]1[C@H]2C(=O)O[C@H](c3ccccc3)[C@H](c3ccccc3)N2[C@H](c2ccc(OCCOC(=O)[C@H]3C[C@H]4C(=O)N[C@@H](CC(C)C)C(=O)N4[C@H]3c3ccc(O)cc3)cc2)[C@@]12C(=O)Nc1ccc(I)cc12`: the composite z-score stood at 2.17 in [1]; 1.19 in experiment [2]; 0.538 in [3]; 0.623 in experiment [4]; 1.5 in experiment [5]; 1.87 in experiment [6]. The composite z-score in experiment [8] is 1.52; in experiment [9], 0.747; in [11], 0.504; in experiment [16] it was 0.324; in experiment [17], -0.102; in experiment [18] it was 1.33. The composite z-score in experiment [19] came to 1.33; in experiment [20], 1.97. Further, the z-score is -0.176 in experiment [7]; -0.646 (inactive) in experiment [10]; -0.141 (inactive) in [12]; 0.0488 (inactive) in experiment [13]; 0.277 (inactive) in [14]; -1.14 (inactive) in [15].

Regarding `C=CCNC(=O)[C@@H]1[C@H]2C(=O)O[C@H](c3ccccc3)[C@H](c3ccccc3)N2[C@H](c2ccc(OCCO)cc2)[C@@]12C(=O)N(C(=O)OCCOC)c1ccc(C#CC3=CCCCC3)cc12`, the composite z-score in experiment [1] amounted to 0.864; in [2] it was 1.23; in experiment [3] it was 0.677; in experiment [4] it was 0.871; in [5] it was 1.31; in experiment [6], 0.985. Moreover, the composite z-score in [8] was determined as 1.05; in experiment [9], 0.522; in [11] it was 0.335; in experiment [16] it was 0.902; in experiment [17], 0.104; in experiment [18] it was 0.694. Further, the composite z-score amounted to 0.823 in experiment [19] and 1.46 in experiment [20]. For the same compound, the z-score in [7] is -1.03; in experiment [10], -1.25 (inactive); in experiment [12], -2.81 (inactive); in [13] it was 0.576 (inactive); in experiment [14], 0.2 (inactive); in [15] it was 0.886 (inactive).
